# Screens from PubChem BioAssay.
# Only some compounds are listed: those with a hit (about 22% of all), similar ones and a draw of the others.
# CYP2C9 activ – activators of human CYP2C9; P11712; recombinant CYP2C9, luciferin-H conversion, luminescence; active compounds read high; factor 1 = untreated enzyme, 0 = blocked; activation factor at 5 µM; 96,000 tested, 1.4% active; AID 1024;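 active means activation factor of 2 or more for CYP2C9 at a 5 µM dose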;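 further: 0 = sulfaphenazole-blocked wells and 1 = vehicle-only wells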
# CYP2C19 inhib – blocks human cytochrome P450 2C19; P33261; CYP2C19 Supersomes, luciferin-H EGE luminescence, 30 min; inhibition, % at 5 µM; 96,000 tested, 21% active; AID 778;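 active means CYP2C19 inhibition above a set limit at 5 µM in the primary screen, cut at about 50% in these data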;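 further: plate controls were negative control wells for no effect and 2.5 mM tranylcypromine positive control for full effect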
# Target sequence (P33261 whole entry, looked up): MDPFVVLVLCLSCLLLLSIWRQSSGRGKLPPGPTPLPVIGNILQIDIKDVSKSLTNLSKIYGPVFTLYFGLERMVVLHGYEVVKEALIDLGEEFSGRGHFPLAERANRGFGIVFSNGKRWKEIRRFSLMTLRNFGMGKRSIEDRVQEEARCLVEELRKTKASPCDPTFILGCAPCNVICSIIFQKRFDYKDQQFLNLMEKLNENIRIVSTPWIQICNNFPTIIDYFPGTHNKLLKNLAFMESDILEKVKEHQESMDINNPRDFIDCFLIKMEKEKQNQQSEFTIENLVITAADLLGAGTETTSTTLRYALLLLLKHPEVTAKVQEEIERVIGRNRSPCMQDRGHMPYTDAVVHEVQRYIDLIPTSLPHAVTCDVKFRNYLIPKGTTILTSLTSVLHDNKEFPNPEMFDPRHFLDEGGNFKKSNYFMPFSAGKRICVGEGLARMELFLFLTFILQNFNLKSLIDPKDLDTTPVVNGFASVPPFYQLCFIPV
# Measles CPE – protection of cells from measles virus; Measles virus-infected cells, CPE protection, absorbance; protection (pct of control), % at 4 µM; 140,000 tested, 1.5% active; in the data active means protection mostly above about 24%, no sharp cut-off; inactive means mostly below about 26%
# CYP2C19 act – activators of human cytochrome P450 2C19; P33261; recombinant CYP2C19, luciferin-H EGE luminescence; active compounds read high; 0 = fully inhibited enzyme, 1 = untreated enzyme; activation factor at 5 µM; 96,000 tested, under 10 active; AID 1025;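 active means activation factor of at least 2 at 5 µM in the primary screen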;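 further: 0 = wells with 2.5 mM tranylcypromine and 1 = vehicle-only wells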
# CYP2C9 inh – inhibitors of human CYP2C9 | P11712 | CYP2C9 Supersomes, luciferin-H conversion, luminescence | inhibition, % at 5 µM | 96,000 tested, 20% active | AID 777;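 active means blocking of liver enzyme CYP2C9 beyond about 50% at 5 µM, limit read from the data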
# * hit, by the source's call; · = no result shown.
SMILES,CYP2C9 activ,CYP2C19 inhib,Measles CPE,CYP2C19 act,CYP2C9 inh
Cc1ccc(O)c(-c2cc(C(=O)Nc3ccc(S(=O)(=O)Nc4nc(C)cc(C)n4)cc3)[nH]n2)c1,·,·,22,·,·
Cc1ccc2c(CC(=O)N3CCN(S(=O)(=O)c4ccc5c(c4)OCCO5)CC3)coc2c1,0.3,41,8,0.6,72*
CCOC(=O)C1CCCN(C(=S)Nc2ccc(C)cc2C)C1 (configuration not stated),0.6,84*,3,0.2,36
CCc1ccc(NC(=O)CNC(=O)c2cn(-c3ccccc3OC)c(=O)c3ccccc23)cc1,0,98*,14,0,99*
CC(c1ccccc1)C1C(C#N)=C(N)OC2=C1C(=O)CCC2 (configuration not stated),0.8,62*,3,0.4,19
COc1ccccc1N(CC(=O)NC(C)(C)C)C(=O)Cn1nnc(-c2ccc(C)o2)n1,0.8,18,17,0.8,22
CCOc1ccccc1NC(=O)N1CCC(c2nc3ccccc3[nH]2)CC1,1.5,63*,34,0.4,-47
CN1CCN(c2ccc([N+](=O)[O-])cc2/C=N/NC(=O)c2ccc(F)cc2)CC1,0.4,64*,7,0.4,58*
c1coc(CNCc2cccs2)c1,·,·,3,·,·
CSc1nnc(-c2sc3cc(C(F)(F)F)cnc3c2-c2ccccc2)n1C,0.3,25,3,0.7,71*
O=C(Nc1ccc(Cl)cc1)N(Cc1nc2ccccc2c(=O)[nH]1)Cc1cccs1,·,·,28,·,·
CCN(CC(=O)NC(c1ccccc1)c1ccccc1)Cc1nc2ccccc2c(=O)[nH]1,0.5,65*,21*,0.4,49
CCOc1ccc(Br)cc1S(=O)(=O)Nc1ccccc1N1CCOCC1,0.4,78*,7,0.2,55*
Cc1ccc2c(c1)nnn2C1CCN(S(=O)(=O)c2ccc3ccccc3c2)CC1,·,·,3,·,·
Cc1ccc(SC(C)C(=O)Nc2c(C)n(C)n(-c3ccccc3)c2=O)cc1 (configuration not stated),0.9,17,7,0.8,7
O=C(CCCn1c(SCC(=O)c2ccc(O)c(O)c2)nc2ccccc2c1=O)NCC1CCCO1 (configuration not stated),0,55*,3,0.5,96*
COc1ccccc1-c1cn(S(=O)(=O)c2ccc(C)cc2)nc1N,0.4,16,1,0.8,56*
CCOC(=O)C1=C(c2ccccc2)N=c2s/c(=C\c3cccc(O)c3)c(=O)n2C1c1cccs1 (configuration not stated),·,·,30,·,·
COCCN1Cc2cccc(C(=O)NCc3ccccn3)c2C1=O,0.9,43,10,0.6,14
CCOCCCNC(=O)C(NC(=O)CC1NC(=O)NC1=O)c1ccc(Cl)cc1 (configuration not stated),1,-13,27,1.1,-4
CC(C)(C)OC(=O)N1CCC(c2c(C(=O)O)cnn2-c2ccccc2)CC1,1.1,-16,32*,1.2,-7
Cc1ccc2[nH]c(=O)c(CN(CCCO)S(=O)(=O)c3c(C)ccc4nsnc34)cc2c1,0.3,3,8,1,65*
O=C(c1ccccc1F)N1CCc2ccccc21,3.5*,62*,·,0.4,-250
O=C(N/N=C/c1cccs1)/C(=C/c1ccccc1)NC(=O)c1ccccc1,·,·,7,·,·
CCOc1cccc(-c2nnc3sc(COc4ccc(C)cc4)nn23)c1,0.4,54*,3,0.5,64*
SMILES,CYP2C9 activ,CYP2C19 inhib,Measles CPE,CYP2C19 act,CYP2C9 inh
COc1cccc(NC(=O)CC2SC(=Nc3ccccc3)NC2=O)c1 (configuration not stated),0.3,63*,3,0.4,70*
CCOC(=O)NC(=O)CN1C(=O)NC(C)(c2ccccc2)C1=O (configuration not stated),0.9,-5,3,1.1,6
COc1ccccc1OCC(=O)OCC(=O)Nc1sccc1C(N)=O,·,·,10,·,·
Cc1onc(-c2c(F)cccc2Cl)c1C(=O)N1CCc2ccccc2C1,0.3,96*,13,0,68*
CC(=O)c1cccc(NC(=O)C(Sc2ncnc3ccccc23)c2ccccc2)c1 (configuration not stated),·,·,5,·,·
O=c1c2ccccc2nc(SCc2cn3ccsc3n2)n1-c1ccccc1F,0,77*,4,0.2,99*
Cc1c(C#N)c(N=CN(C)C)c(C(=O)c2ccccc2)n1-c1ccc(Br)cc1,0.4,73*,8,0.3,61*
C/C(=N\OCC(=O)N/N=C/c1ccccc1)c1cccs1,0.6,82*,9,0.2,41
O=C(COC(=O)c1ccc2c(c1)OCO2)NCc1ccc2c(c1)OCO2,1.2,40,2,0.6,-23
CCCOC(=O)c1ccc(NC(=O)C(CC)CC)cc1,·,·,3,·,·
O=c1nc2n(c3cc(Cl)c(S(=O)(=O)N4CCOCC4)cc13)CCCCC2,0.9,-13,5,1.1,9
O=C1c2ccccc2C(=O)N1OCc1cccc(Cl)c1,1.1,76*,2,0.2,-5
